Source: PubChem (Broad Institute)
C diff growth = blocks growth of Clostridium difficile. Clostridium difficile clinical isolate growth, OD600, 24 h; stronger effect = lower value. growth activity, negative = inhibition, % at 16 µg/mL (by protocol). 86,000 tested, 0.25% active. AID 1259249;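 active means mean growth activity at or below -80% and every replicate also at or below -80%; inconclusive means mean at or below -80% but some replicate above -80%; inactive means mean growth activity above -80%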;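 further: 0% = DMSO wells and -100% = levofloxacin 16 µg/mL wells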
T cruzi growth-1 = inhibitors of T. cruzi proliferation. 77,000 tested, 5.9% active. inhibition, % at 8.34 µM. AID 624255. T. cruzi beta-gal in NIH3T3, GalScreen luminescence, 90 h;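 active means mean inhibition above about 93%, with at least 55% of replicates each passing it, limit read from the data, passing the limit was not always enough; inconclusive means only one of those two conditions holds; inactive means neither condition holds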
Pf Dd2 growth = P. falciparum Dd2 growth inhibition; SYBR Green, 72 h; stronger effect = lower value; activity change, % at 10 µM; 94,000 tested, 2.3% active; AID 1159554; in the data active means activity change below about -80%; inconclusive means no clear call, values can overlap the other calls
T cruzi growth-2 = blocks T. cruzi growth in NIH3T3 host cells; shares compounds with T cruzi growth-1; T. cruzi beta-gal in NIH3T3, GalScreen luminescence, 90 h; inhibition, % at 8.35 µM; 5,600 tested, 72% active; AID 651739;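 active means mean replicate inhibition above about 95% and at least 55% of replicates individually reaching it, limit read from the data; inconclusive means only one of the two criteria is met; inactive means neither criterion is met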
T cruzi growth-3 = inhibitors of T. cruzi proliferation. shares compounds with T cruzi growth-1. AID 651740. 5,600 tested, 21% active. inhibition, % at 2.09 µM. T. cruzi beta-gal in NIH3T3, GalScreen luminescence, 90 h;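 active means mean inhibition above about 95%, with at least 55% of replicates also reaching it, limit read from the data; inconclusive means meets just one of the two conditions; inactive means meets neither condition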;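 further: plate controls were neutral control median for no effect and positive control median for full effect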
NIH3T3 tox = kills mouse NIH/3T3 fibroblasts; AID 651742; shares compounds with T cruzi growth-1; 5,600 tested, 14% active; cytotoxicity (signal decrease), % at 8.35 µM; NIH/3T3 viability, CellTiter-Glo ATP luminescence, 90 h;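 active means mean signal decrease across replicates above about 35% based on untreated-well scatter, with enough replicates individually passing, limit read from the data; inconclusive means no rule stated though some were filed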;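 further: 0% = median of neutral control wells and 100% = median of positive control wells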
NIH3T3 tox 2 = kills mouse NIH/3T3 fibroblasts; shares compounds with T cruzi growth-1; NIH/3T3 viability, CellTiter-Glo ATP luminescence, 90 h; inhibition, % at 24.9 µM; 5,600 tested, 56% active;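 active means mean loss of cell viability signal at or above a set limit, and enough replicates individually reaching it; inconclusive means meets only the mean limit or only the replicate share; inactive means meets neither condition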;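 further: 0% = median of neutral control wells and 100% = median of positive control wells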
* marks the source's active call; other numbers are inactive results; ? = inconclusive; nt = no result shown. Most compounds without a hit are left out; they make up all but 6.8% or so of the library.

SMILES	C diff growth	T cruzi growth-1	Pf Dd2 growth	T cruzi growth-2	T cruzi growth-3	NIH3T3 tox	NIH3T3 tox 2
Cc1ccc(S(=O)(=O)N(C)C[C@@H]2OCCCC[C@H](C)Oc3ccc(NC(=O)Nc4ccccc4)cc3C(=O)N([C@@H](C)CO)C[C@@H]2C)cc1	4.6	108.0*	-89.7*	101.5*	70.7	-2.2	5.7
COc1ccccc1C(=O)Nc1ccc2c(c1)C(=O)N(C)C[C@H](OC)[C@@H](C)CN[C@@H](C)CO2	nt	-38.1	11.1	nt	nt	nt	nt
CC=Cc1ccc2n(c1=O)C[C@@H]1[C@@H](CO)[C@H](C(=O)N3CCc4ccccc4C3)N(C(=O)C3CC3)[C@H]21 (mixture of isomers)	11.8	106.6*	nt	69.3	6.6	1.6	12.3
CN(C)C(=O)C[C@@H]1C=C[C@@H](NC(=O)NC2CCCC2)[C@H](CO)O1	-0.8	nt	-12.2	nt	nt	nt	nt
C/C=C/c1cnc2c(c1)C(=O)N([C@@H](C)CO)C[C@H](C)[C@@H](CN(C)C(=O)NCCC)O2	11.0	56.1	40.0	nt	nt	nt	nt
CCCC#Cc1ccc([C@H]2[C@H](CO)N3CCCCN(S(=O)(=O)Cc4ccccc4)C[C@@H]23)cc1	55.4	97.3*	-34.0	101.4*	61.0	39.3*	104.1*
COCC(=O)N(C)C[C@@H]1Oc2cc(C#Cc3ccccc3)ccc2S(=O)(=O)N([C@@H](C)CO)C[C@H]1C	-17.0	?	-74.6	59.6	33.5	-6.0	21.5
COc1ccc(C#Cc2ccc([C@H]3[C@H](CO)N4C(=O)CN(C(=O)c5ccc(F)cc5)C[C@@H]34)cc2)cc1	36.0	nt	6.8	nt	nt	nt	nt
CC(C)C#Cc1ccc2c(c1)O[C@@H](CN(C)C(=O)Nc1ccccc1)[C@@H](C)CN([C@H](C)CO)S2(=O)=O	3.3	nt	-77.1	nt	nt	nt	nt
COc1ccc(C#Cc2cnc3c(c2)C(=O)N([C@@H](C)CO)C[C@H](C)[C@@H](CN(C)C(=O)CC2CC2)O3)cc1	-2.1	96.8*	-66.8	60.1	30.5	-7.7	25.5
CO[C@H]1CN(C)C(=O)c2cc(C#N)ccc2OC[C@@H]2O[C@@H](CC[C@H]2OC)CCN(C)C(=O)[C@H]1C	nt	-32.6	14.0	nt	nt	nt	nt
C[C@H]1CN([C@@H](C)CO)C(=O)c2cc(NC(=O)Nc3cccc4ccccc34)ccc2O[C@H]1CN(C)Cc1ccc(C(F)(F)F)cc1	11.6	52.6	13.1	nt	nt	nt	nt
C[C@@H]1CN([C@@H](C)CO)C(=O)c2cc(/C=C/c3ccccc3)cnc2O[C@H]1CN(C)Cc1ccccc1F	5.6	127.2*	-38.1	?	107.9*	4.8	105.0*
O=C(CC1CC1)Nc1ccc2c(c1)[C@H]1C[C@@H](CC(=O)NC3CCCC3)O[C@H](CO)[C@H]1O2	nt	-36.4	8.7	nt	nt	nt	nt
O=C(C[C@@H]1CC[C@H](NC(=O)Nc2cc(F)ccc2F)[C@@H](CO)O1)NCCCN1CCOCC1	-6.6	nt	7.3	nt	nt	nt	nt
COc1ccc(NC(=O)N[C@@H]2CC[C@@H](CCNC(=O)CCN3CCCCC3)O[C@@H]2CO)cc1	nt	41.6	-1.6	nt	nt	nt	nt
N#Cc1ccc(-c2ccc([C@@H]3[C@H]4CN(C(=O)Cc5ccccc5)CC(=O)N4[C@H]3CO)cc2)cc1	2.5	nt	-9.1	nt	nt	nt	nt
CC(C)CC#Cc1ccc2c(c1)O[C@@H](CN(C)C(=O)Nc1ccccc1)[C@H](C)CN([C@@H](C)CO)S2(=O)=O	-17.2	120.5*	-30.3	106.8*	76.4	28.1	77.7*
COc1ccc(NC(=O)N(C)C[C@@H]2Oc3ncc(/C=C/c4ccccc4)cc3C(=O)N([C@H](C)CO)C[C@@H]2C)cc1	5.9	?	-57.0	nt	nt	nt	nt
C[C@@H]1CCCCO[C@H](CN(C)C(=O)Nc2ccccc2)[C@@H](C)CN([C@H](C)CO)C(=O)c2cc(NC(=O)C3CCCCC3)ccc2O1	3.7	55.9	-10.5	nt	nt	nt	nt
C/C=C/c1ccc2c(c1)O[C@H](CN(C)S(=O)(=O)c1ccccc1OC)[C@@H](C)CN([C@H](C)CO)S2(=O)=O	8.9	116.5*	-55.7	106.2*	86.4	39.1*	?
CCS(=O)(=O)Nc1ccc2c(c1)C(=O)N(C)C[C@@H](OC)[C@@H](C)CN(CCC(F)(F)F)[C@H](C)CO2	nt	21.7	-0.2	nt	nt	nt	nt
